Measurements from PubChem BioAssay AID488835 (Broad Institute, 2010).
Among all 1,400 compounds or so, about 140 (10%) were called active.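 The calls were made as follows: active = Half-maximal inhibitory dose from the fit at or below ten times the top valid tested dose; inconclusive = Invalid fit, or flat curve showing 30 to 70% inhibition; inactive = the rest.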 Not all results are given here. Entries with a potency or affinity are not part of this list.

Molecular target: Lysine-specific demethylase 4C (Homo sapiens) (UniProt Q9H3R0)
Sequence (Q9H3R0 1-420 limits assumed): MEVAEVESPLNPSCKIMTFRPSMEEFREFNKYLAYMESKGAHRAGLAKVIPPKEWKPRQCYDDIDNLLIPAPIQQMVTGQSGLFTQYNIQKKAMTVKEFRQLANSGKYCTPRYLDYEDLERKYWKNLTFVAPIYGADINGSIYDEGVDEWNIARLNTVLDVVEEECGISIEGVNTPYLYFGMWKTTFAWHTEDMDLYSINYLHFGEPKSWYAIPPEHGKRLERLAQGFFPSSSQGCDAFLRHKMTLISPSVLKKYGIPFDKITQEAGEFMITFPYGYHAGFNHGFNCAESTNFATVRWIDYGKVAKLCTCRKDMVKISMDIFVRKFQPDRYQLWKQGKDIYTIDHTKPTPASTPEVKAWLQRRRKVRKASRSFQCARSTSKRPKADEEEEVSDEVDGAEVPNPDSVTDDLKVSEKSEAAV
Test: inhibition of JMJD2C H3K9me3 demethylation – biochemical, DELFIA europium, cherry-picked samples, dose response (AID 488835);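 also: signal is the H3K9me2 demethylation product detected by a dimethyl-specific antibody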
Conditions: GST-JMJD2C(1-420); series mostly up to 6 µM; activity change, negative = inhibition: at the top concentration

Activity change, negative = inhibition, inactive:
O=C(Nc1nc2c(s1)C(=O)CCC2)c1ccccc1 4.86%
CCCN1C(=O)c2ccc(C(=O)Nc3cc(C)ccc3O)cc2C1=O 12.9%
C[C@H](CO)N1C[C@H](C)[C@@H](CN(C)S(=O)(=O)c2cn(C)cn2)Oc2ccc(NC(=O)C3CC3)cc2C1=O 5.52%
C[C@H](CO)N1C[C@H](C)[C@H](CN(C)S(=O)(=O)c2ccccc2)Oc2c(NS(C)(=O)=O)cccc2C1=O 1.69%
COC(=O)c1c(-c2cccs2)csc1NC(=O)CN1CCOCC1 4.05%
Cc1nc2ccccn2c1C(=O)NCCCN1CCOCC1 18%
O=C(NCCCN1CCOCC1)c1cccc(S(=O)(=O)N2CCc3ccccc3C2)c1 7.38%
Cc1ccc(S(=O)(=O)N2CCOCC2)cc1NC(=O)COC(=O)c1cc(=O)[nH]c2ccccc12 -7.07%
Cc1c(C(=O)NCc2cccs2)oc2ccccc12 4.33%
Cc1cc(NC(=O)COc2ncnc3sc(C)c(C)c23)no1 4.4%
Cn1c(SCC(=O)Nc2cc(S(=O)(=O)N3CCOCC3)ccc2N2CCOCC2)nnc1-c1ccncc1 -0.937%
Cc1ccccc1C(=O)OCCCN=C1NS(=O)(=O)c2ccccc21 8.73%
O=C(CCc1ccc(S(=O)(=O)NCc2ccccc2)cc1)NCc1ccc2c(c1)OCO2 -1.2%
Cc1noc(C)c1S(=O)(=O)N(C)C[C@H]1Oc2c(NC(=O)Nc3ccccc3)cccc2C(=O)N([C@H](C)CO)C[C@@H]1C 9%
O=C(NN=C1CCCCCCCCCCC1)c1cccc(S(=O)(=O)N2CCOCC2)c1 -5.34%
O=C(CC1NC(=O)NC1=O)Nc1ccccc1 (centres undefined) 0.477%
Cc1nnnn1/C(=C\c1ccccc1)C(=O)OCC(=O)NC(C)(C)C 4.63%
COc1ccc(S(=O)(=O)Nc2ccc3c(c2)C(=O)N([C@H](C)CO)C[C@H](C)[C@H](CN(C)Cc2ccc(C(=O)O)cc2)O3)cc1 8.66%
Cc1noc(C)c1NC(=O)N(C)C[C@H]1Oc2ccc(NC(=O)Cn3cnnn3)cc2C(=O)N([C@H](C)CO)C[C@@H]1C 4.99%
Oc1cc(O)cc(/C=C/c2ccc(O)c(O)c2)c1 -12.8%
CC(=O)OCC1OC(OC2C[C@]3(C)C(CC(O)C4C([C@](C)(CCC=C(C)C)OC5OC(CO)C(O)C(O)C5O)CC[C@]43C)[C@@]3(C)CCC(O)C(C)(C)C23)C(O[C@@H]2OC(C)C(O)C(O)C2O)C(O)C1O (some centres undefined) 5.45%
N=C1C(c2nc3ccccc3s2)=C(O)CN1Cc1ccccc1 -5.43%
CN(C(=O)c1ccccn1)c1nnc(-c2ccccn2)s1 4.97%
Nc1ccc2oc(-c3ccccn3)nc2c1 1.06%
O=C(N/N=C/c1nn(-c2ccccc2)cc1-c1ccccc1)c1ccncc1 0.372%
CS(=O)(=O)N(CCc1ccccc1)CC(=O)NCC1CCCO1 (centres undefined) 4.93%
CCCC(=O)Nc1ccc(C(=O)NCC2CCCO2)cc1 (centres undefined) 3.13%
Cc1cc(C)n(-c2nnc(C)n2/N=C/c2ccco2)n1 -0.704%
O=C(O)c1cc2cc(Cl)ccc2oc1=O -0.508%
O=C(CSc1nc2ccccc2c(=O)n1Cc1ccccc1)NCc1ccco1 -2.03%
CCOC(=O)Cn1c(=O)cnc2ccccc21 5.57%
O=[N+]([O-])c1ccccc1/C=C/C=N/n1c(-c2ccc(Cl)cc2)n[nH]c1=S -7.26%
CC(C)(C)n1ncc2c(=O)n(Cc3ccccc3Br)cnc21 -1.56%
CCN(CC)c1ccc(C(=O)OCC(=O)N2CCCC2)cc1 8.43%
O=C(OCC(=O)N1CCCC1)c1ccc(S(=O)(=O)Nc2ccccc2)cc1 -1.48%
C[C@H](CO)N1C[C@H](C)[C@@H](CN(C)C(=O)NC2CCCCC2)Oc2c(NC(=O)c3ccncc3)cccc2C1=O -0.139%
CCC(=O)N1c2ccc(S(=O)(=O)CCC(=O)NCCC3=CCCCC3)cc2CC1C (centres undefined) -5.61%
Brc1ccc(-c2csc(N3CCc4ccccc4C3)n2)cc1 -8.29%
O=C(N/N=C/c1ccc([N+](=O)[O-])o1)c1cn(-c2ccccc2)nc1-c1ccc(F)cc1 -0.632%
COc1ccc(-n2c(C)cc(/C=N/Nc3nnc(C)n3N)c2C)cc1 -7.05%
Cc1cccc(C)c1NC(=S)NN(Cc1ccccc1)c1ccccc1 9.61%
CCN(CC)CCCOc1ccc(C)cc1Br -1.23%
O=C(C1CCC1)N(CCc1ccccc1)Cc1nc2ccccc2c(=O)[nH]1 2.65%
COc1ccc(NC(=S)N2CCC(C(=O)N3CCCCCC3)CC2)cc1 6.3%
O=C(Nc1ccc(Cl)cc1)N1CCN(c2ccccc2)CC1 5.66%
COc1ccc(C(C(C(=O)c2ccco2)N2CCOCC2)N2CCOCC2)cc1 (centres undefined) 5.71%
CCN1C(=O)C(C(=O)Nc2ccc(OC)cc2)C2CC1(C)Oc1ccccc12 (centres undefined) 4.42%
COc1ccc(CC(=O)Nc2ccc(S(=O)(=O)N(C)C)cc2)cc1OC 2.27%
Cc1onc(-c2c(F)cccc2Cl)c1C(=O)N1CCN(S(C)(=O)=O)CC1 12.7%
N/C(=N\OC(=O)COc1cc(Cl)c(Cl)cc1Cl)c1ccncc1 -1.87%
CN(C)S(=O)(=O)c1cccc(NC(=S)NCc2ccc3c(c2)OCO3)c1 1.74%
C=CCNC(=S)Nc1ccc(N2CCOCC2)c(S(=O)(=O)Nc2ccccc2Cl)c1 3.98%
O=C(NCc1cccc(F)c1)C1CCN(S(=O)(=O)Cc2ccccc2)CC1 -2.41%
COc1ccc(S(=O)(=O)N2CCC(C(=O)N3CCc4ccccc4C3)CC2)cc1 4.71%
COc1ccc(C2CC(=O)C=C(NNS(=O)(=O)c3ccc(C)cc3)C2)cc1 (centres undefined) 0.334%
COCCn1nnnc1C(C(C)C)N1CCCC(C)C1 (centres undefined) -1.09%
CCc1ccc(S(=O)(=O)Nc2nnc(N)s2)cc1 6.79%
COc1ccc(NS(=O)(=O)c2cccc(C(=O)OCC(=O)Nc3cc(C)on3)c2)cc1 2.59%
O=C(NCCNc1ccc([N+](=O)[O-])cc1C(F)(F)F)c1ccccc1 5.47%
COC(=O)COc1ccc(S(=O)(=O)N2CCOCC2)cc1C 5.36%
COc1ccccc1C(c1nnnn1Cc1ccccc1)N1CCN(C2CCCC2)CC1 (centres undefined) -4.86%
C/C=C(\C)c1nnc(NC(=O)C(C)C)s1 9.8%
CCOC(=O)N1CCN(C(=S)NC(=O)c2ccc(F)cc2)CC1 -2.89%
COc1ccc(-c2nn(-c3ccccc3)cc2CNC(C)Cn2cncn2)c(F)c1 (centres undefined) -4.46%
